Experimental data taken from PubChem BioAssay.
Active and inactive are the calls of the source.

Legend:
[1] = binders of probe aFSTL3 on microarray, primary screen, stem cell growth factor project, biochemical, small-molecule microarray, fluorescence 635/667 (AID 1064); details: higher = more signal;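 further: measures binding of the biotinylated anti-FSTL3 antibody to printed compounds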
[2] = binders from COS7 lysate, DM2A8 probe, primary screen, torsin A project, cell lysate, small-molecule microarray, fluorescence 635/667 (AID 1065); details: higher = more signal, COS7 lysate expressing mutant human TOR1A
[3] = binders of probe aFGF2 on microarray, primary screen, stem cell growth factor project, biochemical, small-molecule microarray, fluorescence 635/667 (AID 1067); details: higher = more signal;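 further: measures binding of biotinylated aFGF2 protein to printed compounds on slides; z-score merges feature fluorescence and signal-to-noise across triplicate slides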
[4] = binders of probe aFGF10 on microarray, primary screen, stem cell growth factor project, biochemical, small-molecule microarray, fluorescence 635/667 (AID 1071); details: higher = more signal;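 further: score merges 667 nm spot intensity and signal to noise from triplicate slides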
[5] = target: Neurogenic locus notch homolog protein 2 (Homo sapiens) (UniProt Q04721); test: Notch2 binders on small-molecule microarrays, primary screen, biochemical, small-molecule microarray, 635 nm fluorescence, stem cell growth factors (AID 1073); details: Notch2 binding, higher = more signal
[6] = target: Pro-neuregulin-1, membrane-bound isoform (Homo sapiens) (UniProt Q02297); test: NRG1 binders on small-molecule microarrays, primary screen, psychiatric disease protein project, biochemical, small-molecule microarray, fluorescence 635/667 (AID 1075); details: NRG1 binding, 635 nm fluorescence, higher = more signal;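 further: score combines 667 nm spot fluorescence with signal to noise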
[7] = test system: Neuregulin-1 EGF-like domain; test: binders of neuregulin-1 EGF-like domain, primary screen, biochemical, small-molecule microarray, 635 nm fluorescence (AID 1081); details: small-molecule microarray binding, higher = more signal;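 further: binding of the protein to compounds printed on small-molecule microarray slides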
[8] = FRG1 promoter luciferase signal modulators, primary screen, FRG1 inhibition for FSHD, cell-based, C2C12 myotubes, firefly/Renilla luciferase, luminescence (AID 1084); details: higher = more signal, called active from +8 up or from −8 down
[9] = binders of probe aFST on microarray, primary screen, stem cell growth factor project, biochemical, small-molecule microarray, fluorescence 635/667 (AID 1086); details: higher = more signal;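 further: score merges 667 nm fluorescence with signal-to-noise of each printed compound spot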
[10] = binders of probe aHhip on microarray, primary screen, stem cell growth factor project, biochemical, small-molecule microarray, fluorescence 635/667 (AID 1087); details: higher = more signal;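 further: score merges spot fluorescence at 667nm with spot signal to noise ratio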
[11] = test system: PRMT1 (protein arginine N-methyltransferase 1); test: PRMT1 binders on small-molecule microarrays, primary screen, biochemical, small-molecule microarray, 635 nm fluorescence (AID 1088); details: small-molecule microarray binding, higher = more signal;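 further: binding of Prmt1 protein to compounds spotted on small-molecule microarray slides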
[12] = yeast growth modulation, basal conditions, primary screen, YJM789 clinical isolate, OD600, 24 h (AID 1089);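 further: growth of clinical yeast isolate S. cerevisiae YJM 789 seeded 1000 cells per well; test concentration not given here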; details: S. cerevisiae YJM789 growth, higher = more signal, called active from +8 up or from −8 down
[13] = fission yeast growth modulation, primary screen, strain 972, OD600, 24 h, no modulator (AID 1090);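 further: basal condition with compound alone and no growth modifier present; test concentration not given here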; details: S. pombe 972 growth, higher = more signal, called active from +8 up or from −8 down
[14] = S. cerevisiae growth modulation with rapamycin, primary screen, strain BY4716, OD600, 96 h (AID 1091); details: higher = more signal, called active from +8 up or from −8 down; further: test concentration not given here
[15] = target: Torsin-1A-interacting protein 2 (Homo sapiens) (UniProt Q8NFQ8); test: LULL1 binders on small-molecule microarray, primary screen, cell lysate, human LULL1 lysate, 635/667 nm fluorescence (AID 1092); details: hLULL1 lysate binding, 635 nm fluorescence, higher = more signal;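 further: probe is lysate of COS7 cells overexpressing human LULL1; score merges per-feature 667 nm fluorescence with signal-to-noise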
[16] = E. coli growth modulation, two-sided OD650, primary screen, E. coli filamentation project, strain DRC41, 24 h (AID 1093); details: OD650, 24 h, higher = more signal, called active from +8 up or from −8 down;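 further: MC1000 strain lacking acrAB efflux and sulA so SOS filamentation is blocked; test concentration not given here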
[17] = small-molecule microarray binders of probe aLefty2, primary screen, biochemical, biotinylated probe, 635/667 nm fluorescence (AID 1094); details: higher = more signal;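 further: score merges spot fluorescence near 667 nm with spot signal-to-noise ratio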
[18] = test system: Noggin (protein binding on small-molecule microarray); test: Noggin binders on small-molecule microarray, primary screen, biochemical, 635/667 nm fluorescence (AID 1095); details: 635 nm fluorescence, higher = more signal;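 further: score merges 667 nm feature fluorescence with signal to noise over triplicate slides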
[19] = target: Neurogenic locus notch homolog protein 3 (Homo sapiens) (UniProt Q9UM47); test: NOTCH3 binders on small-molecule microarray, primary screen, biochemical, 635/667 nm fluorescence (AID 1096); details: NOTCH3 binding, 635 nm fluorescence, higher = more signal
[20] = small-molecule microarray binders of probe aEGFR, primary screen, biochemical, biotinylated probe, 635/667 nm fluorescence (AID 1097); details: higher = more signal;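 further: probe is a biotinylated anti-EGFR antibody binding compounds printed on slides; score combines fluorescence near 667 nm and signal to noise of each spot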

Chain of Neurogenic locus notch homolog protein 2 (Homo sapiens) (Q04721 whole entry, looked up, canonical isoform): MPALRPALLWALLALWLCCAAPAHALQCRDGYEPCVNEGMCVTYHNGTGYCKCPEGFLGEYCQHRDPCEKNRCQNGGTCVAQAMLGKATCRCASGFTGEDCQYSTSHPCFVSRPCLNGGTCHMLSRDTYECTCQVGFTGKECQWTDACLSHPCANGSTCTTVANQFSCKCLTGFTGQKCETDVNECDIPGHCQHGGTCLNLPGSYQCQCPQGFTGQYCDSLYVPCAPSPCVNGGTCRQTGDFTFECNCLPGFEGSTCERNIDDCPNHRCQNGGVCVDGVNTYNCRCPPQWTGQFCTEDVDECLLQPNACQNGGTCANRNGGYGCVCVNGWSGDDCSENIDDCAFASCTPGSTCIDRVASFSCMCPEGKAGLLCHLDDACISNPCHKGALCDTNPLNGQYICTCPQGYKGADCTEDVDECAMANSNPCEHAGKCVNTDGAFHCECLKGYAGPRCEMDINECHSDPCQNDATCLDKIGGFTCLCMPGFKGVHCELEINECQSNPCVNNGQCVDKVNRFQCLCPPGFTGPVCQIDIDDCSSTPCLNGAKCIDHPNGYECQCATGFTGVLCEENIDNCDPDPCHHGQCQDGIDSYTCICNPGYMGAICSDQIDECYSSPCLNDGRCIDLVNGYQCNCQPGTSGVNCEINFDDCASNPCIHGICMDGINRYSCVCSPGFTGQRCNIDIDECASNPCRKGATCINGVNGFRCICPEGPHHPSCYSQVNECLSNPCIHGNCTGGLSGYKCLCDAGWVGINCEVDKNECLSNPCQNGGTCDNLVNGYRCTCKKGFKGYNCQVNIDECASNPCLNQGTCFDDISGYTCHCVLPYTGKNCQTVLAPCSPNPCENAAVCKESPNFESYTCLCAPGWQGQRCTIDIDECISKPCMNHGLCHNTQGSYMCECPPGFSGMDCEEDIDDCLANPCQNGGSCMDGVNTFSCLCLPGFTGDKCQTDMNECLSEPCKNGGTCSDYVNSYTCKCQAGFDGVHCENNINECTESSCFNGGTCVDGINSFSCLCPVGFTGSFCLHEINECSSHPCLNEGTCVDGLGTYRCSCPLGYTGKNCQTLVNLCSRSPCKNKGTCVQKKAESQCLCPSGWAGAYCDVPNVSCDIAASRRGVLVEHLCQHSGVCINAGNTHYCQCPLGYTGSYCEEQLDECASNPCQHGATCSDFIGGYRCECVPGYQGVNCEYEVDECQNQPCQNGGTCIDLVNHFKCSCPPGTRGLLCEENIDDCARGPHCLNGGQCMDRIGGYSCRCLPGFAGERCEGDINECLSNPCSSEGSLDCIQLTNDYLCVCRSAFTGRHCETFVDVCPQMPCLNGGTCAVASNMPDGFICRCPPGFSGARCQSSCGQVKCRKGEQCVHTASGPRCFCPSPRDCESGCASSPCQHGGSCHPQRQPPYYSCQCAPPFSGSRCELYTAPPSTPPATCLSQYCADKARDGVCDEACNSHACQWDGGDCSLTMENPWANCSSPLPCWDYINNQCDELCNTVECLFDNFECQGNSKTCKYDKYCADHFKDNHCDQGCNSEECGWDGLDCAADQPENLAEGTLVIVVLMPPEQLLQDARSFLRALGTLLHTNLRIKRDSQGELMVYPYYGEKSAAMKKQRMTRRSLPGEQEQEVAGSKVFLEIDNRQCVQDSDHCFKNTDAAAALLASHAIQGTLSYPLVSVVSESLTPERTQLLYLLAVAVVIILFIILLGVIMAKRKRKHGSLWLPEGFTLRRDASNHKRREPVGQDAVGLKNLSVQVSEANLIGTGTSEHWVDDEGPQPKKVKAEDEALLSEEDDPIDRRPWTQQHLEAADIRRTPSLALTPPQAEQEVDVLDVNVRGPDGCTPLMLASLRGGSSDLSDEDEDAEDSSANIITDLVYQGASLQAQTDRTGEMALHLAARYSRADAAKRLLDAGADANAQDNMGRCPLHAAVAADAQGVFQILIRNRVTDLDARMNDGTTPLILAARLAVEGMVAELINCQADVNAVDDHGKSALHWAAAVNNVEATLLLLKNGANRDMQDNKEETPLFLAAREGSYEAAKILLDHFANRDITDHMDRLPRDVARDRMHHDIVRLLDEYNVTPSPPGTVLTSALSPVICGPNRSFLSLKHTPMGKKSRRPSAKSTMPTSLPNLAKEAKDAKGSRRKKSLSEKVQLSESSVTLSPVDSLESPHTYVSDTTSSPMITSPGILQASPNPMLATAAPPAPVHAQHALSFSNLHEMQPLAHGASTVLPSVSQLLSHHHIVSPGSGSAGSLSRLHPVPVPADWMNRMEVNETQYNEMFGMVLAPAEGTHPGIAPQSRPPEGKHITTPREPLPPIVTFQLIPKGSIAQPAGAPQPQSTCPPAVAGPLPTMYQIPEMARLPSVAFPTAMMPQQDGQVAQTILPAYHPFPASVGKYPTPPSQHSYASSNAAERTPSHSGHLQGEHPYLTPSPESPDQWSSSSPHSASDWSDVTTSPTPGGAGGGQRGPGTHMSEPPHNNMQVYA
Chain of Torsin-1A-interacting protein 2 (Homo sapiens) (Q8NFQ8 whole entry, looked up): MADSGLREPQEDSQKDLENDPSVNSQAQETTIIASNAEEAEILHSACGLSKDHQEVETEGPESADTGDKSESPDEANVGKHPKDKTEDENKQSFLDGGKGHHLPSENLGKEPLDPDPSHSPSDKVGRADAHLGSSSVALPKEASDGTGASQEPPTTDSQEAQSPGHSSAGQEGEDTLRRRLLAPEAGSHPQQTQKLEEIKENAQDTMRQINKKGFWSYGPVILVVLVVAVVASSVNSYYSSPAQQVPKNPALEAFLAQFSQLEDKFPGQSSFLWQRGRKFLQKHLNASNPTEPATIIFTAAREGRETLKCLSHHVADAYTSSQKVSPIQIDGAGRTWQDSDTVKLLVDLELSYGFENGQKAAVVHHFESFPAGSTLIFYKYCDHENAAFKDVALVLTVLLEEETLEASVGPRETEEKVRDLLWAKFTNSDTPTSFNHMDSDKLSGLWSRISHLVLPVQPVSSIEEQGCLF
Chain of Pro-neuregulin-1, membrane-bound isoform (Homo sapiens) (Q02297 whole entry, looked up, the tested form may be a part, canonical isoform): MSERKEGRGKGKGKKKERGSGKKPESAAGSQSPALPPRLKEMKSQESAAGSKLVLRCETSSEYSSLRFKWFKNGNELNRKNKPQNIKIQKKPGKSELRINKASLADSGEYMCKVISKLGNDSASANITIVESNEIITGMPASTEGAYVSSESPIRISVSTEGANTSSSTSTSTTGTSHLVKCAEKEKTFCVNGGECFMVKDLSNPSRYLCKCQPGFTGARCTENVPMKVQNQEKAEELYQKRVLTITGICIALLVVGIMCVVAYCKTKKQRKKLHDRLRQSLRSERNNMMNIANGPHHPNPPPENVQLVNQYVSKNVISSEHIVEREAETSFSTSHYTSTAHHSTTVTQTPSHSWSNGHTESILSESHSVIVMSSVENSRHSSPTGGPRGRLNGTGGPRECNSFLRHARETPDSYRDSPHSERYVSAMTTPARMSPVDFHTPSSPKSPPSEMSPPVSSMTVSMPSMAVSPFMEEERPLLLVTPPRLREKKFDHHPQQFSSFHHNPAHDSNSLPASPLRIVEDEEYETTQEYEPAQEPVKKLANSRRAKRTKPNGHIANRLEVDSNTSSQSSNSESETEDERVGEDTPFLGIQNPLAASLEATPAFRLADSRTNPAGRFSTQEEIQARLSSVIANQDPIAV

Row | Compound | composite z-score [1] | composite z-score [2] | composite z-score [3] | composite z-score [4] | composite z-score [5] | composite z-score [6] | composite z-score [7] | z-score [8] | composite z-score [9] | composite z-score [10] | composite z-score [11] | z-score [12] | z-score [13] | z-score [14] | composite z-score [15] | z-score [16] | composite z-score [17] | composite z-score [18] | composite z-score [19] | composite z-score [20]
1 | O=C1OCCC=C[C@H]2OC34C=CCN(c5ccc6ccccc6c5)C(=O)[C@H]3N(CCCCCCO)C(=O)[C@@H]4C12 (stereo not given in full) | 0.366 | 0.79 | -0.143 | -0.367 | -0.834 | 2.03 | 0.193 | 1.66 (inactive) | -0.514 | -0.546 | 0.864 | 0.494 (inactive) | -1.55 (inactive) | 0.22 (inactive) | 0.911 | 0.67 (inactive) | -0.087 | -1.63 | -0.228 | -0.178
2 | COc1ccc(C#Cc2ccc3c(c2)[C@]2(C(=O)N3)[C@H](c3ccc(OCCO)cc3)N3[C@H](c4ccccc4)[C@H](c4ccccc4)OC(=O)[C@H]3[C@@H]2C(=O)Nc2nc3ccccc3s2)cc1 | 0.244 | 0.664 | -0.0167 | 0.71 | 1.07 | 2.24 | 1.13 | 3.55 (inactive) | 0.667 | -0.181 | 1.54 | 2 (inactive) | 0.831 (inactive) | 1.44 (inactive) | 3.02 | 2.4 (inactive) | 0.135 | 0.57 | 1.12 | 0.238
3 | O=C(NCc1ccccc1)[C@@H]1c2ccccc2C(=O)N(Cc2cc(F)cc(C(F)(F)F)c2)[C@H]1c1ccc(CO)cc1 | -0.307 | 0.582 | -0.0598 | 0.0655 | 0.558 | 0.393 | 1.32 | -1.67 (inactive) | 0.0906 | -0.179 | 1.49 | 0.314 (inactive) | 0.252 (inactive) | -0.319 (inactive) | 2.82 | 0.387 (inactive) | -0.103 | 0.561 | 0.791 | 0.021
4 | Cc1ccc(S[C@]2(C(=O)NCCCN(C)C)CC(=O)N(C(C)C)[C@@H]2c2ccc(CO)cc2I)cc1 | 0.052 | -0.54 | -0.0954 | -0.238 | -0.373 | 0.994 | 0.861 | -0.312 (inactive) | -0.152 | -0.354 | 1.05 | -1.25 (inactive) | -2.91 (inactive) | -1.13 (inactive) | 2.88 | 0.0601 (inactive) | -0.0654 | -0.521 | -0.0055 | -0.142
5 | C=CC[C@@]1(C(=O)NCc2ccccc2)N=C(c2ccc(OCCCO)cc2)O[C@@H]1c1ccccc1CN=[N+]=[N-] | 0.351 | -0.651 | 0.153 | 0.799 | 1.54 | 1.57 | 1.2 | -2.56 (inactive) | 1.44 | -0.0237 | 0.985 | 0.371 (inactive) | 1.68 (inactive) | 4.84 (inactive) | 3.17 | -0.759 (inactive) | 0.418 | 0.0824 | 0.901 | 0.0149
